Legend:
[1] = target: T1, Serine/threonine-protein kinase 17A (Homo sapiens) (UniProt Q9UEE5); details: at 10 µM
T1 sequence (whole entry): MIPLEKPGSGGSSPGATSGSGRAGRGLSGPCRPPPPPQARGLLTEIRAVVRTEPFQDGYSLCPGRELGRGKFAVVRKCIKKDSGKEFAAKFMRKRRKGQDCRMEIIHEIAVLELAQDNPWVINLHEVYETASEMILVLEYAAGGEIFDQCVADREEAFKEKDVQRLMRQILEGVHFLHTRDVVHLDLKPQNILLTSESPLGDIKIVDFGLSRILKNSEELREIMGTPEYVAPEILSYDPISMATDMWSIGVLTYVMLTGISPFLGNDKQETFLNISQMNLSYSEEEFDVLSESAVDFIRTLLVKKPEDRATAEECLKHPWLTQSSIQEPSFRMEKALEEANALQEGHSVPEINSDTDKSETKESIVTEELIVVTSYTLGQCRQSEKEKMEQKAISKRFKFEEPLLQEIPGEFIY

[2] = target: T2, Dual specificity tyrosine-phosphorylation-regulated kinase 2 (Homo sapiens) (UniProt Q92630); details: at 1 µM
T2 sequence (whole entry): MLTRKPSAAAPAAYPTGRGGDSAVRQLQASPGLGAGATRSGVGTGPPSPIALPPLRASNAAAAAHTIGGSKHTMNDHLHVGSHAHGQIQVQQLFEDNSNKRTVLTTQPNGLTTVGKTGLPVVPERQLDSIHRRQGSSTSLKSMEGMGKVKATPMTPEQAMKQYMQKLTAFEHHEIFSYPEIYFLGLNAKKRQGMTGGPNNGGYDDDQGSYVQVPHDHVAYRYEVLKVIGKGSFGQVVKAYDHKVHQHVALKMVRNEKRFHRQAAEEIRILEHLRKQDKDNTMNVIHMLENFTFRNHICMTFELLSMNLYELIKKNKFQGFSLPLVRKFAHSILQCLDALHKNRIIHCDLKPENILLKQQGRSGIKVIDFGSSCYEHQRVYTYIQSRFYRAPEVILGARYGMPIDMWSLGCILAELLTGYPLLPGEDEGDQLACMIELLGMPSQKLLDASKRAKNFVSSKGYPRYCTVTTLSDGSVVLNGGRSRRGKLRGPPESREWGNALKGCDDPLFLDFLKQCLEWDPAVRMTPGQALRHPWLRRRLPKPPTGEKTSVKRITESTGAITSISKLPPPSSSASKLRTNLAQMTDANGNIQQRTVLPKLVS

[3] = target: T2, Dual specificity tyrosine-phosphorylation-regulated kinase 2 (Homo sapiens); details: at 10 µM
[4] = target: T3, Ephrin type-A receptor 1 (Homo sapiens) (UniProt P21709); details: at 1 µM
T3 sequence (whole entry): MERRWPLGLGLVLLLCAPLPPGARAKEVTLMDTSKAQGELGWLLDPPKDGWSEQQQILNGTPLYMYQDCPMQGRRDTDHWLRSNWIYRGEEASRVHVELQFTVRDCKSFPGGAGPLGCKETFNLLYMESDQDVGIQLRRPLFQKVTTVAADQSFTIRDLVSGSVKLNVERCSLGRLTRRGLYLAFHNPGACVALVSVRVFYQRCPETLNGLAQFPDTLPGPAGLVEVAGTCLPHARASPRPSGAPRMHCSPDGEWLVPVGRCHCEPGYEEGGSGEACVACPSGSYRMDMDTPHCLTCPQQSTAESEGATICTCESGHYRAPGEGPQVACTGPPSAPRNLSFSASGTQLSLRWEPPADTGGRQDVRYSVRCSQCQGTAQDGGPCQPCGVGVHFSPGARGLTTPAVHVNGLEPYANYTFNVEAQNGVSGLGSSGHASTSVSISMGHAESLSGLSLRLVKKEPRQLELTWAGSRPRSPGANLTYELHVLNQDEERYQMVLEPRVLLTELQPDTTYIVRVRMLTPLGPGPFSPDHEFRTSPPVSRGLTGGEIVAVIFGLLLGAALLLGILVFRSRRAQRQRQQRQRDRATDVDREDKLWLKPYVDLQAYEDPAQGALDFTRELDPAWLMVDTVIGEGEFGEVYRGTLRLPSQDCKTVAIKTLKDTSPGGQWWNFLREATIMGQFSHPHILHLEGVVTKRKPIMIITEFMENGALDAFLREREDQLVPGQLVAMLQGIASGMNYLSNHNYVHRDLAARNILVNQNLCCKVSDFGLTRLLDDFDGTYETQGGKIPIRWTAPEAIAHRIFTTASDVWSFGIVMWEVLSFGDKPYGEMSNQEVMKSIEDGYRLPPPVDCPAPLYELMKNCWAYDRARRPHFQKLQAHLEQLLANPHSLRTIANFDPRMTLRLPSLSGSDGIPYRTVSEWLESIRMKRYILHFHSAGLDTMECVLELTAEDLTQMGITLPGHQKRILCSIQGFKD

[5] = target: T3, Ephrin type-A receptor 1 (Homo sapiens); details: at 10 µM
[6] = target: Ephrin type-A receptor 2 (Homo sapiens) (UniProt P29317); details: at 1 µM
Ephrin type-A receptor 2 (Homo sapiens), sequence (P29317 whole entry): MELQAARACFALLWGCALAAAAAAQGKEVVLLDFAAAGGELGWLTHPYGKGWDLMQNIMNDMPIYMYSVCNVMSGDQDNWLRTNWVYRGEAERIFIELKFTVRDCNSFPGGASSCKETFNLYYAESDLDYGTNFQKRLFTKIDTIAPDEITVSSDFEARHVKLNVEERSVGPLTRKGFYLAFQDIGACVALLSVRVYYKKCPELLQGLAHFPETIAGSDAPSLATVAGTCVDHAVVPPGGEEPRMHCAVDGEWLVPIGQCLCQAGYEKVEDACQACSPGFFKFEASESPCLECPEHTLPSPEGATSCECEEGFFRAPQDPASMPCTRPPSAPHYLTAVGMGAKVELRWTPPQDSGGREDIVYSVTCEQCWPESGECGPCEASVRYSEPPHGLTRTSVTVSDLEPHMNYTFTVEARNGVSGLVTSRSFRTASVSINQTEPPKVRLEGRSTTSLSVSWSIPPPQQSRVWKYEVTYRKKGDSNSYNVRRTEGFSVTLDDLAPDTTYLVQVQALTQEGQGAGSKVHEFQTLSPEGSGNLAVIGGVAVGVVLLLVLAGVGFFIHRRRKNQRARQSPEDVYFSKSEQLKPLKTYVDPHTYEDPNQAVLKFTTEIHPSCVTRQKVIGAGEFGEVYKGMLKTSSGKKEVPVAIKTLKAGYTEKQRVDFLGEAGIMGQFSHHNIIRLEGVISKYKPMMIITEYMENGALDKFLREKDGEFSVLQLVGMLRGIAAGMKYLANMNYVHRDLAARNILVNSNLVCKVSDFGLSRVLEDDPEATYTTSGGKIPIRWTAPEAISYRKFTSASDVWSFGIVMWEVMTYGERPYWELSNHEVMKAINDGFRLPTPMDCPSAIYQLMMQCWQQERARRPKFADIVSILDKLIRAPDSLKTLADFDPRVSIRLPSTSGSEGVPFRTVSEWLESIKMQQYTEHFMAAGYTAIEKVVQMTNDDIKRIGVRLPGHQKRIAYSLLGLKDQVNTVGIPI

[7] = target: Ephrin type-A receptor 2 (Homo sapiens) (UniProt P29317); details: at 10 µM
[8] = target: T4, Ephrin type-A receptor 3 (Homo sapiens) (UniProt P29320); details: at 1 µM
T4 sequence (whole entry): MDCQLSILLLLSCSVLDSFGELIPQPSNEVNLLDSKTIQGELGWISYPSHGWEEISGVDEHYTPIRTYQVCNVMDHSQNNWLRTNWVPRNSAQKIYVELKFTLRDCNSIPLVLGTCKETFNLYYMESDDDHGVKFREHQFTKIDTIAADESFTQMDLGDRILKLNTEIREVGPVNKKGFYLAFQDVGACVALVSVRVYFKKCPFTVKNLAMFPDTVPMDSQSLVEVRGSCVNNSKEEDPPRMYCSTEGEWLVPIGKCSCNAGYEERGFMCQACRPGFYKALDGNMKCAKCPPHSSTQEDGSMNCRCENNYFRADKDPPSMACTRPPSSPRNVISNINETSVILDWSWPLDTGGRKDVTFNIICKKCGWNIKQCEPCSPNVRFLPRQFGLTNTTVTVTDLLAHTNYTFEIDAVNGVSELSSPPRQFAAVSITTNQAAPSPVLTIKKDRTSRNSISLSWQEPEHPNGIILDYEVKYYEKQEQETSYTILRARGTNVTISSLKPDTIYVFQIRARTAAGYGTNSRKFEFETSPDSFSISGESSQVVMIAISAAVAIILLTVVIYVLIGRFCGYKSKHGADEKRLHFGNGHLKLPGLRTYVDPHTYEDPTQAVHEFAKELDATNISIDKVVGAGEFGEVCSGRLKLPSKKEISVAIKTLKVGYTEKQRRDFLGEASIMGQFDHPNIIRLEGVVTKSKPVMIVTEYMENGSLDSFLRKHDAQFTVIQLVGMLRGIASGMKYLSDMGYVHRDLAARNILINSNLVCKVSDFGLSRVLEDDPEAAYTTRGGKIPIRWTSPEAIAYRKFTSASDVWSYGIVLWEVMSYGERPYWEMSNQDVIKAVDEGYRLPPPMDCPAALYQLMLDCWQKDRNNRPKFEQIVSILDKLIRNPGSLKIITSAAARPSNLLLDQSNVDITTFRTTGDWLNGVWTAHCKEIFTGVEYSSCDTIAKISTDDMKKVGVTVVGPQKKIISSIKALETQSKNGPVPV

[9] = target: T4, Ephrin type-A receptor 3 (Homo sapiens); details: at 10 µM
[10] = target: Ephrin type-A receptor 4 (Homo sapiens) (UniProt P54764); details: at 1 µM
Ephrin type-A receptor 4 (Homo sapiens), sequence (P54764 whole entry): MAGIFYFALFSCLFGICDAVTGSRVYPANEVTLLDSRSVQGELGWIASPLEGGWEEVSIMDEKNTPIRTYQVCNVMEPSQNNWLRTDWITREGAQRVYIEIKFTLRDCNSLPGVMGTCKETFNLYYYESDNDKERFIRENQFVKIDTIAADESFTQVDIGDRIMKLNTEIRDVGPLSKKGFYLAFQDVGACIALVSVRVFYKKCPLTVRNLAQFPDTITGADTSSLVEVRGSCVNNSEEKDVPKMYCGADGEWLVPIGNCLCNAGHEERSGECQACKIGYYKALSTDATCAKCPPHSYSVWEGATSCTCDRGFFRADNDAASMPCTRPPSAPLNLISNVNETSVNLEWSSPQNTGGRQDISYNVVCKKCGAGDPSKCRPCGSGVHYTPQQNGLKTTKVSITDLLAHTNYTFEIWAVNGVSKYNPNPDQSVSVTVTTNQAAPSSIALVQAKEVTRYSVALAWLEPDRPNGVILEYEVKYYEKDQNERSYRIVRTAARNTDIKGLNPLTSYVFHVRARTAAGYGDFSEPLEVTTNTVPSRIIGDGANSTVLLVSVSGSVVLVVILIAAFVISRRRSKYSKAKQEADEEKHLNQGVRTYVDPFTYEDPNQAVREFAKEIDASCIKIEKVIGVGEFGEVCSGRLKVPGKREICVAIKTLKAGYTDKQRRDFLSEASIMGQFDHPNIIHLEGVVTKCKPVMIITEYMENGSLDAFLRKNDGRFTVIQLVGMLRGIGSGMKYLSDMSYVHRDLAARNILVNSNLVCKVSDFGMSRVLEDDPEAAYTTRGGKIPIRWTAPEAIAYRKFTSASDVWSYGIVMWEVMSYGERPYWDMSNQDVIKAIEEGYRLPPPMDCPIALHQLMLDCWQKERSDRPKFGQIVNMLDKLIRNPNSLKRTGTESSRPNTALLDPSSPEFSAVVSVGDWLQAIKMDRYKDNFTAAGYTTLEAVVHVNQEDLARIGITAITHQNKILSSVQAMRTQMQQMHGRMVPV

[11] = target: Ephrin type-A receptor 4 (Homo sapiens) (UniProt P54764); details: at 10 µM
[12] = target: Ephrin type-A receptor 5 (Homo sapiens) (UniProt P54756); details: at 1 µM
Ephrin type-A receptor 5 (Homo sapiens), sequence (P54756 whole entry): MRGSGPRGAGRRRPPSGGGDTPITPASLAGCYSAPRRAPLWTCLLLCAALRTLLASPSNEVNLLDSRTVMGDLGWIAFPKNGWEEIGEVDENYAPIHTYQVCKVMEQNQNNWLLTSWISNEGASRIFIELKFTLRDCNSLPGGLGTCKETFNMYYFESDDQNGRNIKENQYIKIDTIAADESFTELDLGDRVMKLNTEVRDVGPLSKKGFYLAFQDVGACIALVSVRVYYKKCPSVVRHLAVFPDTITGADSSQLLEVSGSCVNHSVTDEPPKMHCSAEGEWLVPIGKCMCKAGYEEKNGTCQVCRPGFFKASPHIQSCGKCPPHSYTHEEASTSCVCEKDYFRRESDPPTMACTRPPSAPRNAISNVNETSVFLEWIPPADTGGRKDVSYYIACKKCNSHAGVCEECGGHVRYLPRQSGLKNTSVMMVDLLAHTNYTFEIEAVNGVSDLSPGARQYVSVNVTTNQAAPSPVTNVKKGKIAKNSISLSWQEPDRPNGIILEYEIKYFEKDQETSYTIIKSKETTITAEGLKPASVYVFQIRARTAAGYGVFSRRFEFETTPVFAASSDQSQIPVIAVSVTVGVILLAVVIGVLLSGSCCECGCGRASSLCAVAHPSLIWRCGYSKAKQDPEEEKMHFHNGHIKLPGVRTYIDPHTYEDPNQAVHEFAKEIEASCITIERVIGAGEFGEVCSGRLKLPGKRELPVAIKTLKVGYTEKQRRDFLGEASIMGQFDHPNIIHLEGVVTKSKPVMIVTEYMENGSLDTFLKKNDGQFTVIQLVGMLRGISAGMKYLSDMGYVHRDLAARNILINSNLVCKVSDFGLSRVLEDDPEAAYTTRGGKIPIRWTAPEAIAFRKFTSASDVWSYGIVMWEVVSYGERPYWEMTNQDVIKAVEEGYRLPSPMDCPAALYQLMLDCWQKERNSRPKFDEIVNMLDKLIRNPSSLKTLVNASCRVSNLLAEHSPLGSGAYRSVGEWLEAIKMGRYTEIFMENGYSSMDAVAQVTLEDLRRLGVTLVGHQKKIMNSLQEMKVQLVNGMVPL

[13] = target: Ephrin type-A receptor 5 (Homo sapiens) (UniProt P54756); details: at 10 µM
[14] = target: Ephrin type-A receptor 7 (Homo sapiens) (UniProt Q15375); details: at 1 µM
Ephrin type-A receptor 7 (Homo sapiens), sequence (Q15375 28-998 limits assumed): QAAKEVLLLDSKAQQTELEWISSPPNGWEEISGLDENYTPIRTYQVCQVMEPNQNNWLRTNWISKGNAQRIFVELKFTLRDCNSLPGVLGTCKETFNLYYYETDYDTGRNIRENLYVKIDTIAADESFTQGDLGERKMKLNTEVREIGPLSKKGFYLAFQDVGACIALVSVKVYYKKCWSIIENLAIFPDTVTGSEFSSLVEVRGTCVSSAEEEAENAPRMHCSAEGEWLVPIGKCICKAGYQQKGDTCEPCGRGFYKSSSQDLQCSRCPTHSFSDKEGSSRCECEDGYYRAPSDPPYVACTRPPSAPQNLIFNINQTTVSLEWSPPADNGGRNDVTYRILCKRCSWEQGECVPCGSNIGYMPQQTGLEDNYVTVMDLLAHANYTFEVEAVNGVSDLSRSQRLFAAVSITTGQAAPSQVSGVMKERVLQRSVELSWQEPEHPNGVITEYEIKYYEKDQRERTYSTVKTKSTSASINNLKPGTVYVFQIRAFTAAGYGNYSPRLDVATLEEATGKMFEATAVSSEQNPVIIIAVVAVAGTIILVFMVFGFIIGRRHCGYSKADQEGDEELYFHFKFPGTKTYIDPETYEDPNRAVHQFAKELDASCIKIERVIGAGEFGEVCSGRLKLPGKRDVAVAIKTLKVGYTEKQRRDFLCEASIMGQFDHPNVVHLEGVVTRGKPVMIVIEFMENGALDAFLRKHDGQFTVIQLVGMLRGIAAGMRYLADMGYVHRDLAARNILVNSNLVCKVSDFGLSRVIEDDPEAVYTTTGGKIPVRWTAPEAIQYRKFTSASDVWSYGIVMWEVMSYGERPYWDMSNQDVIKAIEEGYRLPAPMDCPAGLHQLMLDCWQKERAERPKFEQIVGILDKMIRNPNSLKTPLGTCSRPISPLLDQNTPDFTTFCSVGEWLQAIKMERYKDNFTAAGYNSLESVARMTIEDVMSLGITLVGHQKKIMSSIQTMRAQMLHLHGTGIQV

[15] = target: Ephrin type-A receptor 7 (Homo sapiens) (UniProt Q15375); details: at 10 µM
[16] = target: T5, Ephrin type-A receptor 8 (Homo sapiens) (UniProt P29322); details: at 1 µM
T5 sequence (whole entry): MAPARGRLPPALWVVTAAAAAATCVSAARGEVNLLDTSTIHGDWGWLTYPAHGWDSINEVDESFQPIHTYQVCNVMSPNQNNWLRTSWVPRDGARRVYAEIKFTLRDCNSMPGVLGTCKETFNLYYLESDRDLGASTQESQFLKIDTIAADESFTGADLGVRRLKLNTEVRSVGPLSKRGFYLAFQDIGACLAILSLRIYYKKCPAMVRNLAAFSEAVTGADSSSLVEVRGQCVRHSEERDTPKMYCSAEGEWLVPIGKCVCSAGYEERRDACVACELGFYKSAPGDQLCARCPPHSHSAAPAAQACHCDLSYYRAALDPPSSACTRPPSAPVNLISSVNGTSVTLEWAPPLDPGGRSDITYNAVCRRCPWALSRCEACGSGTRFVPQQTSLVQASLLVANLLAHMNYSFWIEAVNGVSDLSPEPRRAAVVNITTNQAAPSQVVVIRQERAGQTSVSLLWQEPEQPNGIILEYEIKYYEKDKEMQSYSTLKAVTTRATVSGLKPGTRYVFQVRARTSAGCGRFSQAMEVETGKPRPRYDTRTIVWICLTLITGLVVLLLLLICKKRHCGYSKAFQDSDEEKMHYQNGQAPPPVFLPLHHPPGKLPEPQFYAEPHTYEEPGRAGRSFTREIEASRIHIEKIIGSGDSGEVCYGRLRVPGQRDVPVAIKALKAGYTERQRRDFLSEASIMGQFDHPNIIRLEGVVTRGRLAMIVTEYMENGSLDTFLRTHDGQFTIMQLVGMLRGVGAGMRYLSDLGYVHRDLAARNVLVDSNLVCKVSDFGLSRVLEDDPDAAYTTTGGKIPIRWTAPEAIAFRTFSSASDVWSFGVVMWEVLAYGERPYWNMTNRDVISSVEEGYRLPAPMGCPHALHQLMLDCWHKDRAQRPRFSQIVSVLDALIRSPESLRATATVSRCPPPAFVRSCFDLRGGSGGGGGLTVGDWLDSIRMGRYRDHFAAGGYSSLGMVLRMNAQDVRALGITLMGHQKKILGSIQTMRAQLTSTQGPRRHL

[17] = target: T5, Ephrin type-A receptor 8 (Homo sapiens); details: at 10 µM
[18] = target: T6, Ephrin type-B receptor 1 (Homo sapiens) (UniProt P54762); details: at 1 µM
T6 sequence (whole entry): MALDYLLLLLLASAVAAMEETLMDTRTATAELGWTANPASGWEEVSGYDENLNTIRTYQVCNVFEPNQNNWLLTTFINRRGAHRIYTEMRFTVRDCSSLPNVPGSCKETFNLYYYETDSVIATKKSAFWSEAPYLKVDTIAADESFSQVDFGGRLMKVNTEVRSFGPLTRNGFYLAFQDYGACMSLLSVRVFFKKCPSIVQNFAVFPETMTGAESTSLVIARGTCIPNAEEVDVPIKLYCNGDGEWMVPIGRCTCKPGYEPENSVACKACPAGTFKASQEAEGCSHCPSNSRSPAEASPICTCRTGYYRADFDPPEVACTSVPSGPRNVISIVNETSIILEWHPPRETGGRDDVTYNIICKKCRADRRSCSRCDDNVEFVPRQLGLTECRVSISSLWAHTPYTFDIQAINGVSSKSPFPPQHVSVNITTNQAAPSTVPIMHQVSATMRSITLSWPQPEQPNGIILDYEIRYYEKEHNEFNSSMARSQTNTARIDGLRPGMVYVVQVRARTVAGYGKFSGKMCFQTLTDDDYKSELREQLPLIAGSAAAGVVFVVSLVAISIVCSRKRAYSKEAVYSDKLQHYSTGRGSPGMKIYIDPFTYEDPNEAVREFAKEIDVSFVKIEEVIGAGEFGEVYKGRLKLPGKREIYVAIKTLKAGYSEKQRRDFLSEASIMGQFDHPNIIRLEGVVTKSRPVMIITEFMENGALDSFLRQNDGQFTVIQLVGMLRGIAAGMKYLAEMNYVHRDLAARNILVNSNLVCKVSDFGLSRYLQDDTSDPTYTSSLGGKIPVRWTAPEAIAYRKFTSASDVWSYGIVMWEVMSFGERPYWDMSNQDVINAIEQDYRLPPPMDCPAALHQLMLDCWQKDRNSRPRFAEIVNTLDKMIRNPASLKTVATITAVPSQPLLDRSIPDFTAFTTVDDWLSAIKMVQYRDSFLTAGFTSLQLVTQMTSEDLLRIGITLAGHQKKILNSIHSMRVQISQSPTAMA

[19] = target: Epidermal growth factor receptor (Homo sapiens) (UniProt P00533); details: at 1 µM

Compound | residual activity [1] | residual activity [2] | residual activity [3] | residual activity [4] | residual activity [5] | residual activity [6] | residual activity [7] | residual activity [8] | residual activity [9] | residual activity [10] | residual activity [11] | residual activity [12] | residual activity [13] | residual activity [14] | residual activity [15] | residual activity [16] | residual activity [17] | residual activity [18] | residual activity [19]
O=c1cc(-c2cccc3c2Sc2ccccc2S3)oc(N2CCOCC2)c1 | 93% | 101% | 95% | 105% | 94% | 100% | 82% | 100% | 94% | 106% | 104% | 113% | 88% | 97% | 98% | 108% | 111% | 97% | 
CO[C@@H]1[C@H](N(C)C(=O)c2ccccc2)C[C@H]2O[C@]1(C)n1c3ccccc3c3c4c(c5c6ccccc6n2c5c31)C(=O)NC4 | 9% | 90% | 88% | 87% | 81% | 97% | 95% | 97% | 99% | 103% | 90% | 97% | 86% | 94% | 70% | 94% | 97% |  | 101%
O=C(O)c1ccc2c3c1cccc3c(=O)n1c3ccccc3nc21 | 13% | 54% | 11% | 103% | 89% | 88% | 102% | 103% | 91% | 106% | 104% | 102% | 100% | 104% | 88% | 103% | 93% | 107% | 
O=C1NC(=O)c2cc(Nc3ccc(F)cc3)c(Nc3ccc(F)cc3)cc21 | 64% | 105% | 101% | 69% | 52% | 100% | 80% | 104% | 76% | 100% | 83% | 93% | 71% | 74% | 21% | 87% | 56% | 82% | 

Reference: ChEMBL document CHEMBL2218924, “A broad activity screen in support of a chemogenomic map for kinase signalling research and drug discovery” (Biochem J, 2013)
